Assay outcomes deposited in PubChem by Broad Institute.
Sampled rows, rich in hits. Any-hit rate of the full collection: about 1.3%.
HIF activator: HIF pathway transcriptional activation | 300,000 tested, 0.32% active | U2OS HRE-luciferase reporter, luminescence; normalized: DMSO 0%, desferrioxamine 100% | activation, % at 7.5 µM (by protocol) | AID 1910;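 active means mean activation of at least 10% of the iron chelator positive control signal, with at least half of replicates also reaching 10%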
AI-2 QS mod: modulates the Vibrio harveyi AI-2 quorum sensing system; Vibrio harveyi JMH597 AI-2 luminescence/OD600 ratio, 9 h; active compounds read low; strain lacks LuxN and CqsS sensors; 0 = neutral-control median; activity change, % at 7.5 µM; 300,000 tested, 0.4% active; in the data active means activity change below about -75%, passing the limit was not always enough;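 further: luminescence divided by OD600 gain over 9 h not by final OD600 alone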
Statin myotox sup: protects C2C12 myotubes from simvastatin toxicity. ATP luminescence, 48 h; scaled: DMSO 0, geranylgeraniol control 100. rescue of ATP level, % at 7.49 µM. 330,000 tested, 0.78% active;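 active means mean ATP rescue above about 67%, or every replicate alone reaching that limit, limit read from the data, passing the limit was not always enough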;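 further: myotubes were challenged with 10 µM simvastatin during compound exposure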
PGC1a acetyl inh: PGC1a acetylation modulation, inhibitor mode | U2OS PGC1a acetylation, AlphaScreen anti-acetyl-lysine; with virally co-expressed GCN5 acetyltransferase | inhibition, % at 15.6 µM | 350,000 tested, 0.17% active | AID 651687;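 active means every replicate shows inhibition of at least 40%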
Rce1 inh: yeast Ras-converting enzyme inhibition. 290,000 tested, 0.27% active. Q03530. yeast membranes, quenched prenylated peptide cleavage fluorescence. AID 2563. calls only;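 active means fall in fluorescence gain of 50% or more versus controls, with final raw signal at or below 3038400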
Target sequence (Q03530 whole entry, looked up): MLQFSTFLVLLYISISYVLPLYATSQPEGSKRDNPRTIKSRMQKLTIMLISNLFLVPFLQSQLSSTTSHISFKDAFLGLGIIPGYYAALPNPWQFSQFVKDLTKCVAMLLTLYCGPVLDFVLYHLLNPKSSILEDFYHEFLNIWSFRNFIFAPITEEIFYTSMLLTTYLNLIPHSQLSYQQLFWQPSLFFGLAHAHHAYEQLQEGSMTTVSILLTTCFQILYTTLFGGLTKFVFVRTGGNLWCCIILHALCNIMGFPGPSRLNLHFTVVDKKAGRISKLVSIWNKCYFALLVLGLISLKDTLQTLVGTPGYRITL
Each line names hits and unclear results; the compound was inactive in the other large screens.

CC(Cc1ccccc1)N/C=C1\CC(=O)NC1=O (configuration not stated)	Statin myotox sup 79.7
CCS(=O)(=O)N1[C@H](CO)[C@@H](c2ccccc2)C12CN(C(=O)C1CC1)C2	none (no result: HIF activator, AI-2 QS mod, Statin myotox sup, Rce1 inh)
CSCC(O)Cn1[nH]c(=O)c2cc(Cl)c(Cl)cc2c1=O (configuration not stated)	PGC1a acetyl inh 83.7 (no result: Rce1 inh)
CC(C)NC(=O)Nc1ccc2c(c1)CC(=O)N([C@@H](C)CO)C[C@@H](C)[C@H](CN(C)Cc1ccc(-c3ccccc3)cc1)O2	none (no result: HIF activator, AI-2 QS mod, Rce1 inh)
CCOC(=O)N1CCN(S(=O)(=O)c2ccc3[nH]cc(C(=O)O)c(=O)c3c2)CC1	Statin myotox sup 96.6 (no result: HIF activator)
N#Cc1ccc(CSc2nnc3[nH]c(=O)cc(N)n23)cc1	none (no result: Statin myotox sup)
O=C(N/N=C/c1ccc[nH]1)c1ccc(COc2cccc3cccnc23)cc1	none
O=C(NNC(=O)c1ccccc1Br)c1ccc(Cl)cc1	HIF activator 12
COCC(=O)N1CCC2(CC1)CN(C(=O)COC)[C@H](CO)c1c2c2ccc(OC)cc2n1C	none (no result: HIF activator, AI-2 QS mod, Statin myotox sup, Rce1 inh)
COc1ccc2c3c(n(C)c2c1)[C@H](CO)N(CC1CC1)CC31CN(S(=O)(=O)c2cn(C)cn2)C1	none (no result: HIF activator, AI-2 QS mod, Statin myotox sup, Rce1 inh)
Cc1nnc(C)n1/N=C/c1c(O)ccc2ccccc12	none
O=C(c1ccccc1)c1ccc(Cn2cc(CCCO)nn2)cc1	Statin myotox sup 149.9
Cc1oc(-c2ccccc2F)nc1CN1CCC(C(=O)NCc2cccnc2)CC1	none
O=C(OCC(=O)N1CCN(C(=O)c2ccco2)CC1)c1ccccc1OCc1ccc(Cl)cc1	Statin myotox sup 133
CC(C)NC(=O)N(C)C[C@@H]1Oc2c(cccc2N(C)C)C(=O)N([C@H](C)CO)C[C@H]1C	none (no result: HIF activator, AI-2 QS mod, Rce1 inh)
Cc1ccc(OCCN2C(=O)C(=O)c3cc(C)ccc32)cc1	Rce1 inh active
COc1ccc(Cc2nnc(SCC(=O)NC3CCCCC3)n2C)cc1	HIF activator 70 (no result: PGC1a acetyl inh)
O=C(CSCC(=O)Nc1ccccc1)N/N=C/c1c(O)ccc2ccccc12	HIF activator 71
N#Cc1ccc(-c2csc(NNC(=O)c3ccc(Br)cc3)n2)cc1	HIF activator 9.7 (no result: Statin myotox sup)
CCCN(CCC)CCNC(=O)c1cc2c(-c3ccc(Cl)cc3)nn(C)c2s1	Rce1 inh active (no result: PGC1a acetyl inh)
CCCN(CCC)CCNC(=O)c1cc2c(-c3ccccc3F)nn(C)c2s1	Rce1 inh active (no result: Statin myotox sup, PGC1a acetyl inh)
CCC(=O)N[C@H]1C[C@@H]2O[C@H](CO)CC[C@@H]2O[C@@H]1CCc1ccc(-c2cccc(OC)c2)cc1	none (no result: HIF activator, AI-2 QS mod, Statin myotox sup, Rce1 inh)
Cc1ccc(C(=O)N2CCSCC2)cc1	Statin myotox sup 103
CCCCN(CC)CCNC(=O)c1cc2c(-c3ccc(Cl)cc3)nn(C)c2s1	Rce1 inh active
CCc1ccc(OCC(=O)NNC(=S)NC(=O)C2CC2)c(Br)c1	AI-2 QS mod -85.0 (no result: HIF activator)
CCN(CC)S(=O)(=O)c1ccc(N2CCOCC2)c(NC(=O)c2ccc3ccccc3c2)c1	none (no result: PGC1a acetyl inh)
N#CCc1c(C#N)c(N)nc(N2CCN(S(=O)(=O)c3ccccc3)CC2)c1C#N	Statin myotox sup 84
CC1(C)CNC(=O)c2sc(NC(=O)CN3CCOCC3)nc2C1	Statin myotox sup 107.8
O=C(C1CCCC1)N1CCCCN2[C@H](CO)[C@H](c3ccc(C#CC4(O)CCCC4)cc3)[C@H]2C1	none (no result: HIF activator, AI-2 QS mod, Statin myotox sup, Rce1 inh)
COCC(=O)N1CC[C@H]2[C@@H]1c1cc(-c3ccc(OC)cc3)ccc1N(C)[C@H]2CO	none (no result: HIF activator, AI-2 QS mod, Rce1 inh)
CCC(=O)N1CCc2cc(S(=O)(=O)NCCCN3CCN(Cc4ccccc4)CC3)ccc21	Statin myotox sup 156
COc1cc(-c2nnc(SCC#CCO)o2)cc(OC)c1OC	Statin myotox sup 114.4
Cc1cccc(NC(=O)c2ccc(OC3CSC3)cc2)c1	Statin myotox sup 105
Cn1cc(C(=O)N/N=C/c2c(O)ccc3ccccc23)ccc1=O	HIF activator 88 (no result: Statin myotox sup)
CC(C)NC(=S)NN=C1c2ccccc2-c2ccccc21	HIF activator 26 (no result: PGC1a acetyl inh)
CCOC(=O)c1ccc(NC(=O)N2CCCCCC2)cc1	none (no result: PGC1a acetyl inh)
COc1ccc(/C(N)=N/OC(=O)c2cccs2)cc1	none (no result: Statin myotox sup, PGC1a acetyl inh)
C/C(=N\NC(=O)c1cc(-c2cccnc2)nc2ccccc12)c1ccc(O)cc1O	HIF activator 36 (no result: Statin myotox sup)
O=C(NC(=S)Nc1nc(-c2ccc(Br)cc2)cs1)c1cccnc1	Statin myotox sup 253.6 (no result: HIF activator)
CC(C)(C)OC(=O)N1CCC(C(=O)N[C@@H](Cc2ccccc2)C(=O)O)CC1	Statin myotox sup 114.6
COCC(=O)N(C)C[C@H]1Oc2cc(C#CC3CCCC3)ccc2S(=O)(=O)N([C@@H](C)CO)C[C@H]1C	none (no result: HIF activator, AI-2 QS mod, Rce1 inh)
Cc1ccccc1-c1nc(CN2CCC(C(=O)NCc3cccnc3)CC2)c(C)o1	Statin myotox sup 99.5
O=C(NNC(=O)c1ccccc1Br)c1cccc(Cl)c1	none
COc1ccc(CNC(=O)CN(CC2CCCO2)C(=O)CNS(=O)(=O)c2ccccc2)cc1 (configuration not stated)	none
CCOC(=O)NC(=O)CSc1nnnn1-c1ccc(C)cc1	PGC1a acetyl inh 94 (no result: Rce1 inh)
S=C(c1ccc(-c2ccccc2Cl)o1)N1CCOCC1	Statin myotox sup 78
C[C@H](CO)N1C[C@H](C)[C@@H](CN(C)C(=O)C2CCC2)Oc2cc(-c3cccnc3)ccc2S1(=O)=O	none (no result: HIF activator, AI-2 QS mod, Rce1 inh)
O=C(O)c1ccccc1NS(=O)(=O)c1ccc2ccccc2c1	none (no result: PGC1a acetyl inh)
CCN1CCN(Cc2ccc(NC(=O)c3ccc(C)c(NC(=O)c4cncc(-c5cccs5)c4)c3)cc2C(F)(F)F)CC1	PGC1a acetyl inh 69 (no result: HIF activator, AI-2 QS mod, Statin myotox sup, Rce1 inh)
CCCNC(=O)N1[C@@H](CO)[C@@H](c2ccc(C3=CCCC3)cc2)[C@@H]1CNC(C)=O	none (no result: HIF activator, AI-2 QS mod, Rce1 inh)
O=C(CCC(=O)N1CCN(S(=O)(=O)c2ccc(Cl)cc2)CC1)Nc1cccc(Br)c1	Statin myotox sup 72
O=C(OCC(=O)N1CCOCC1)c1ccccc1OCc1ccc(Cl)cc1	none (no result: HIF activator, AI-2 QS mod, Rce1 inh)
CCN(CC)CCNC(=O)c1cc2c(-c3cccc(OC)c3)nn(C)c2s1	none (no result: Statin myotox sup, PGC1a acetyl inh)
O=C(c1ccc(Cl)cc1Cl)N1CCOCC1	none (no result: HIF activator, AI-2 QS mod, Rce1 inh)
CC(C)N1C(=O)CCC1C(=O)N1CCC(Cc2ccccc2)CC1 (configuration not stated)	Statin myotox sup 132
COC(=O)c1cc(C(=O)c2ccc(C(C)(C)C)cc2)c[nH]1	AI-2 QS mod -85 (no result: PGC1a acetyl inh)
C/C(=N\NC(=S)NC(C)C)c1ccccc1	none (no result: Statin myotox sup)
CCc1cc(=O)oc2cc(C)cc(OCC(=O)N3CCC(C(=O)O)CC3)c12	none
O=S(=O)(c1ccccc1)N1C[C@@H]2N[C@H](C1)C2c1ccc(-c2ccc(F)cc2)cc1 (some centres not stated)	none (no result: HIF activator, AI-2 QS mod, Statin myotox sup, Rce1 inh)
